PubChem BioAssay AID651719 (The Scripps Research Institute Molecular Screening Center, 2012)
The whole screen tested about 360,000 compounds, of which about 1,600 (0.44%) were called active. This is one part of a sample in which actives are shown more often than they occur.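 Rule for the calls: active = inhibition above the screen-wide average plus 3 SD (cut at about 13% in these data); inactive = the rest.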

biological target: Galanin receptor type 3 (Homo sapiens) (UniProt O60755); assay: GalR3 antagonists in HEK293 cells, primary screen, cell-based, fluorescence readout (AID 651719); conditions: HEK293 GalR3-CNG cAMP membrane potential fluorescence; at 3 µM; stronger effect = higher value; galR3 body fused to GalR1 C-terminus;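 note: forskolin and galanin both at EC90 stimulate the cells; cAMP rise reported by CNG channel membrane potential dye signal; 0% = forskolin plus galanin with DMSO and 100% = forskolin alone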
Sequence (O60755 1-299 limits assumed): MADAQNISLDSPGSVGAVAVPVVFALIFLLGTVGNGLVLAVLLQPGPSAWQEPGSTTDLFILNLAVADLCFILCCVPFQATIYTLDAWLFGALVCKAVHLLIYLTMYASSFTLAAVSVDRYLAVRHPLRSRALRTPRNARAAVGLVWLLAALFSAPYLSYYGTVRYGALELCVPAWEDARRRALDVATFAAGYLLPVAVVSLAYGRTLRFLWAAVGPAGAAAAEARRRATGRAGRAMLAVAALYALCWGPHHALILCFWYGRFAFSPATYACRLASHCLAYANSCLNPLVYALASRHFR

inhibition, active:
C#Cc1ccc(NC(=O)C2(C)CCN2C(=O)Cc2ccc(-c3ccccc3)cc2)cc1 (centres undefined) 44.5%
CCOC(=O)c1cc2n(c1C)-c1ccccc1C2=O 15.1%
Nc1nc(NCC(=O)O)nc(N2CCCCCC2)c1[N+](=O)[O-] 15.1%
CCn1c(-c2cc(OC)ccc2OC)csc1=Nc1c(C)n(C)n(-c2ccccc2)c1=O 12.9%
CNC(=O)NC(=O)CSc1nnc(-c2ccc(F)cc2)n1CC1CCCO1 (centres undefined) 29.6%
COc1cc(Cl)c(C)cc1NC(=O)[C@@H]1CCCN1C(=O)c1cccs1 14%

inhibition, inactive:
O=C(Nc1c(Cl)c(C2CC2)nn1-c1ccccc1)C(Cl)(Cl)Cl -6.45%
CN(NC(=O)c1ccccc1F)c1nc(C(F)(F)F)nc2ccccc12 0.05%
CCCOc1ccc(Cn2c(O)cc(=O)[nH]c2=O)cc1 4.51%
COC(=O)C1=C(C)N(Cc2ccc(C(F)(F)F)cc2)C(=NCc2ccc(C(F)(F)F)cc2)NC1c1cccc(Cl)c1 (centres undefined) -3.2%
O=C(Nc1ccc(CN2CCOCC2)cc1)c1cc(Cl)ccc1Cl -7.17%
Cc1ccccc1C(=O)N[C@H](C(=O)N1CCC[C@H]1C(=O)NCc1ccccc1)C(C)C -4.85%
O=C(C(=O)N1CCC(CNS(=O)(=O)Cc2ccccc2)CC1)c1cc2ccccc2o1 -6.6%
Nc1nc2c(ncn2[C@@H]2O[C@H](C(=O)N[C@H](Cc3ccccc3)C(=O)NCC3CCCCC3)[C@@H](O)[C@H]2O)c(=O)[nH]1 -7.48%
O=C(NCc1ccncc1)C(=O)NCc1ccco1 -2.62%
CC(=O)c1ccc(NC(=O)C(C)N(C)CC(=O)Nc2ccccc2Cl)cc1 (centres undefined) -3.44%
C=CC1=CCN(S(=O)(=O)C(C)(C)C)[C@@H]1CCO -6.58%
CCOc1ccc(C(C)=O)cc1COC(=O)CNC(=O)c1cccs1 -0.09%
C[C@H]1[C@H](c2ccccc2)Oc2cc(Br)ccc2S(=O)(=O)N1Cc1cccc(F)c1 -2.05%
CCOC(=O)c1c(NC(=O)CSc2nnc(CNc3ccc(C)cc3C)o2)sc(C)c1C -5.1%
CN(C)S(=O)(=O)c1ccc(C(=O)NCC(C)(C)N2CCOCC2)cc1 -0.16%
CC(C)c1c(C(=O)N/N=C/c2ccccc2C(=O)O)nnn1-c1nonc1N -9.07%
O=S1(=O)c2c(cccc2N2CCCC2)O[C@H](COCc2ccccc2)CN1C1CC1 -3.31%
COC(=O)C1=C(C)N(Cc2cccc(C(F)(F)F)c2)C(=NCc2cccc(C(F)(F)F)c2)NC1c1ccccc1C(F)(F)F (centres undefined) -1.24%
